Experimental data: ChEMBL document CHEMBL4808148, “HDAC6 screening dataset using tau-based substrate in an enzymatic assay yields selective inhibitors and activators” (2021)
In all, about 5,600 compounds went through this assay and about 390 (7%) showed an effect of 50% or more. The sample holds strong results, similar compounds and a random draw of the others, so the mix is not that of the screen. Positions of bridges follow the written chain, without caps; N, C: chain ends. Non-standard residues stand in square brackets, D forms with d. Residues, ends and D or L forms follow the SMILES beside them. hArg = N=C(N)NCCCC[C@H](N)C(=O)O; Mpa = O=C(O)CCS

Target: T1, Protein deacetylase HDAC6 (Homo sapiens) (UniProt Q9UBN7)
T1 sequence (whole entry): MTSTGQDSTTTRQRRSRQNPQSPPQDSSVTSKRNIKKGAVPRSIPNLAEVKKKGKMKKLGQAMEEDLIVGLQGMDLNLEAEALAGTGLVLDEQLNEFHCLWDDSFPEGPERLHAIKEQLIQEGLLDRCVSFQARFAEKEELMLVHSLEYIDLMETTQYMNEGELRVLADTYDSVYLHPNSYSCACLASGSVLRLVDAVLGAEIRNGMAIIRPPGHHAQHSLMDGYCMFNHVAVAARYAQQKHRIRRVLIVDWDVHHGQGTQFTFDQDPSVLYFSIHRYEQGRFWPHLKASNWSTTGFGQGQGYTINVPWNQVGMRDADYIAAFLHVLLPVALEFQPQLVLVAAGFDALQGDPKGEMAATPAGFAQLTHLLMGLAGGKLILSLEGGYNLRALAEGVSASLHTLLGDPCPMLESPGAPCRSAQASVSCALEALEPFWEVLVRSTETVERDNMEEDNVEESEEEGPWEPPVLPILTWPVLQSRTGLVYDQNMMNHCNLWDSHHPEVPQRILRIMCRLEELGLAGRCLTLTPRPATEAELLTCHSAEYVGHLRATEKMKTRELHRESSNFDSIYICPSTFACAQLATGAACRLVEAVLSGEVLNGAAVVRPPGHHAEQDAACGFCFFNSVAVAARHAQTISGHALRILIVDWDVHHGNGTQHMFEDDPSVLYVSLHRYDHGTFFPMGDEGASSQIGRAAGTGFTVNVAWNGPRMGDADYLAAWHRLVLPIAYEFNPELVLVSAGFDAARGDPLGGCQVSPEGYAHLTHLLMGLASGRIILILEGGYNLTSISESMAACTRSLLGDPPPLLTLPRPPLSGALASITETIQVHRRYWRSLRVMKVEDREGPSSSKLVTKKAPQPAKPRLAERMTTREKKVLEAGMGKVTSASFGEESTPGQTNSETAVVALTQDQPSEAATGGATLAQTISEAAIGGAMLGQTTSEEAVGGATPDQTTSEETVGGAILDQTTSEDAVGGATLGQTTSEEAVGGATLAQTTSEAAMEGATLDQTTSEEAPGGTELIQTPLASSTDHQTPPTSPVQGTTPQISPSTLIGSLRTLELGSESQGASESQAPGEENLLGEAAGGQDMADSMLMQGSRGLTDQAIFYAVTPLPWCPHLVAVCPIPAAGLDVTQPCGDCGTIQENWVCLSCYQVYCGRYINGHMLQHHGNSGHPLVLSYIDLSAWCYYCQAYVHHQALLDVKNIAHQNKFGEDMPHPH
Conditions: at 10 µM

Structure (SMILES)	inhibition [%]
CCCCc1oc2ccc(NS(C)(=O)=O)cc2c1C(=O)c1ccc(OCCCN(CCCC)CCCC)cc1	18.6
CC(C)c1ccc(-c2cc(=O)c3ccccc3o2)cc1	101
NC(=O)Nc1cc(-c2cccc(F)c2)sc1C(=O)N[C@H]1CCCNC1	8.78
CC(C)OC(=O)c1cc2c(OCC(O)CNC(C)(C)C)cccc2[nH]1 (stereo unspecified)	17
Cc1[nH]c(/C=C2\C(=O)Nc3ccc(F)cc32)c(C)c1C(=O)NC[C@H](O)CN1CCOCC1	34
Cn1nccc1Nc1nccc(-c2ccn([C@H](CO)c3ccc(Cl)c(F)c3)c(=O)c2)n1	26.5
Cc1c(Cl)cccc1Nc1ccccc1C(=O)O	32.3
COc1cc(C(=S)N2CCOCC2)cc(OC)c1OC	14.8
N=C(N)SCCc1ccc(OCc2ccc([N+](=O)[O-])cc2)cc1	9.62
COc1cc(/C=C2\CCC/C(=C\c3ccc(O)c(OC)c3)C2=O)ccc1O	35.9
CC[C@H](CO)Nc1nc(NCc2ccc(-c3ccccn3)cc2)c2ncn(C(C)C)c2n1	22.9
C=C[C@]1(C)CC[C@@H](C(=C)C)C[C@H]1C(=C)C	7.53
N=C(N)NCc1cccc(I)c1	13.7
O=C(/C=C/c1ccc2c(c1)OCO2)N1CCCCC1	97.2
Cc1ccc(C(=O)Nc2cccc(C(F)(F)F)c2)cc1Nc1nc(-c2cccnc2)nc2c1cnn2C	17.5
N=C(N)NCCCC[C@@H]1NC(=O)CCSSC[C@@H](C(N)=O)NC(=O)[C@@H]2CCCN2C(=O)[C@H](Cc2c[nH]c3ccccc23)NC(=O)[C@H](CC(=O)O)NC(=O)CNC1=O ([Mpa][hArg]GDWPC-NH2; disulfide 1-7)	6.3
O=S(=O)(O)c1ccc2[nH]c(-c3ccccc3)nc2c1	84.1
Cc1c(OCc2cccc(-c3ccc(C(=O)O)cc3)c2)cc2c(c1C)C(=O)C(C1CCCC1)C2 (stereo unspecified)	-0.56
Cn1nc(-c2ccc(C(F)(F)F)cc2)nc2c(=O)n(C)c(=O)nc1-2	12.3
O=C(Nc1cc(-c2ccccc2)nn1-c1ccccc1F)c1ccc([N+](=O)[O-])cc1	73.6
O=C(O)c1ccc(/C=C2/SC(=S)N(c3cccc(C(F)(F)F)c3)C2=O)cc1	4.63

Structure (SMILES)	inhibition [%]
c1ccc(-c2nc(CN3CCN(c4ncccn4)CC3)c[nH]2)cc1	-4.48
c1ccc(CNCc2ccc(CN3CCCNCCNCCCNCC3)cc2)nc1	-1.23
CN1C(=O)C(F)=C[C@]2(C)[C@H]3CC[C@]4(C)[C@@H](C(=O)NCc5nc6cccnc6[nH]5)CC[C@H]4[C@@H]3CC[C@@H]12	-0.34
CCCCCCCC/C=C\CCCCCCCC(=O)NCCc1ccc(O)c(O)c1	29.4
c1cn2cc(-c3ccc4cn[nH]c4c3)nc(Nc3ccc(N4CCOCC4)cc3)c2n1	20.2
CCOc1ccccc1C(=O)O	0.84
C[C@H]1CN(C[C@H](Cc2ccccc2)C(=O)NCC(=O)O)CC[C@@]1(C)c1cccc(O)c1	72.7
Cc1cccc(C#Cc2ccccc2)n1	101
CCCCCCCC[N+](C)(C)Cc1ccccc1	-8.69
Cn1c([N+](=O)[O-])cnc1COC(N)=O	2.87
O=C(O)Cc1cccc2c(=O)cc(-c3ccccc3)oc12	23.3
CCNC(=O)N1CCN(CCCC(c2ccc(F)cc2)c2ccc(F)cc2)CC1	-5.99
COc1cc(N)c(Cl)cc1C(=O)OCCN1CCCCC1	6.86
CCN(CC)C(=O)Nc1ccc(OCC(O)CNC(C)(C)C)c(C(C)=O)c1 (stereo unspecified)	103
O=C(O)CCNc1cc(N2CCc3ccccc3CC2)nc(-c2cccnc2)n1	-1.98
CCNC(=O)[C@@H]1CCCN1C(=O)[C@H](CCCNC(=N)N)NC(=O)[C@H](CC(C)C)NC(=O)[C@@H](CC(C)C)NC(=O)[C@H](Cc1ccc(O)cc1)NC(=O)[C@H](CO)NC(=O)[C@H](Cc1c[nH]c2ccccc12)NC(=O)[C@H](Cc1c[nH]cn1)NC(=O)[C@@H]1CCC(=O)N1	33.6
O=C(O)c1cnn(-c2nc3cc(OC(F)(F)F)c(Cl)cc3[nH]2)c1	59.5
Nc1ncnc2[nH]nc(Nc3ccc(F)cc3)c12	17.6
CN(C)c1ccc(/C=C2\C(=O)Nc3ccccc32)cc1	101
CCCCc1ccc(NS(=O)(=O)c2ccc(F)cc2)cc1	18.6
CO[C@@H]1[C@H](OC(=O)/C=C/C=C/C=C/C=C/C(=O)O)CC[C@]2(CO2)[C@H]1[C@@]1(C)O[C@@H]1CC=C(C)C	3.49

Structure (SMILES)	inhibition [%]
CCCCCCCCCCCCCCCC(=O)N[C@@H](CCC(=O)NCCCC[C@H](NC(=O)[C@H](C)NC(=O)[C@H](C)NC(=O)[C@H](CCC(N)=O)NC(=O)CNC(=O)[C@H](CCC(=O)O)NC(=O)[C@H](CC(C)C)NC(=O)[C@H](Cc1ccc(O)cc1)NC(=O)[C@H](CO)NC(=O)[C@H](CO)NC(=O)[C@@H](NC(=O)[C@H](CC(=O)O)NC(=O)[C@H](CO)NC(=O)[C@@H](NC(=O)[C@H](Cc1ccccc1)NC(=O)[C@@H](NC(=O)CNC(=O)[C@H](CCC(=O)O)NC(=O)[C@H](C)NC(=O)[C@@H](N)Cc1cnc[nH]1)[C@@H](C)O)[C@@H](C)O)C(C)C)C(=O)N[C@@H](CCC(=O)O)C(=O)N[C@@H](Cc1ccccc1)C(=O)N[C@H](C(=O)N[C@@H](C)C(=O)N[C@@H](Cc1c[nH]c2ccccc12)C(=O)N[C@@H](CC(C)C)C(=O)N[C@H](C(=O)N[C@@H](CCCNC(=N)N)C(=O)NCC(=O)N[C@@H](CCCNC(=N)N)C(=O)NCC(=O)O)C(C)C)[C@@H](C)CC)C(=O)O	102
CCN(CC)C(C)CN1c2ccccc2Sc2ccccc21 (stereo unspecified)	11.7
CNCC(=O)O	15.9
CCCC(=O)Nc1cccc(NC(=O)c2ccccc2Br)c1	21
CCc1[nH]c(=O)[nH]c1C(=O)c1ccncc1	-6.73
O=C(O)Cc1ccc(-c2ccccc2)cc1	10.6
O=C(O)CCCc1ccccc1	15.3
CC(=O)Nc1cccc(Nc2ncnc(N3CCC(OCc4ccc(OC(F)(F)F)cc4)CC3)n2)c1C	22.4
Clc1cccc2c1CN(C1=NCCN1)C2	-3.56
CCCCCCCCCCCCCC(=O)OC(C)C	30.5
CCOc1ccc(-n2c(C(C)N(Cc3cccnc3)C(=O)Cc3ccc(OC(F)(F)F)cc3)nc3ncccc3c2=O)cc1 (racemic)	6.86
O=C(Nc1c[nH]nc1-c1nc2ccc(CN3CCOCC3)cc2[nH]1)NC1CC1	32.3
CCCCOc1ccc(CC(=O)NO)cc1	73
CCCCC/C=C\C/C=C\C/C=C\CCCCC(=O)O	20.4
CCCCCCCCNC(=O)/C(C#N)=C/c1cn(CCCN(C)C)c2ccccc12	7.03
Cc1cc(CC(C)CC(C)(C)C)n(O)c(=O)c1 (stereo unspecified)	-5.15
Cc1ccc2c(=O)c3ccccc3n(CCCN)c2c1C	6.54
CCCOc1ccc2[nH]c(NC(=O)OC)nc2c1	31.6
CC(C)Oc1ccc(Cc2ccc(NC3=NCCN3)cc2)cc1	64
